# Test results published in PubChem BioAssay AID1259372 (The Scripps Research Institute Molecular Screening Center, 2018).
# Screen size: about 4,700 compounds; about 760 (16%) were called active. A selection follows. Values without a mark were called inactive.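 The calls were made as follows: active = inhibition above a cutoff derived from the DMSO control wells (cut at about 28% in these data); inactive = the rest.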
# Target: Microphthalmia-associated transcription factor (Homo sapiens) (UniProt O75030)
# Sequence (O75030 whole entry, looked up): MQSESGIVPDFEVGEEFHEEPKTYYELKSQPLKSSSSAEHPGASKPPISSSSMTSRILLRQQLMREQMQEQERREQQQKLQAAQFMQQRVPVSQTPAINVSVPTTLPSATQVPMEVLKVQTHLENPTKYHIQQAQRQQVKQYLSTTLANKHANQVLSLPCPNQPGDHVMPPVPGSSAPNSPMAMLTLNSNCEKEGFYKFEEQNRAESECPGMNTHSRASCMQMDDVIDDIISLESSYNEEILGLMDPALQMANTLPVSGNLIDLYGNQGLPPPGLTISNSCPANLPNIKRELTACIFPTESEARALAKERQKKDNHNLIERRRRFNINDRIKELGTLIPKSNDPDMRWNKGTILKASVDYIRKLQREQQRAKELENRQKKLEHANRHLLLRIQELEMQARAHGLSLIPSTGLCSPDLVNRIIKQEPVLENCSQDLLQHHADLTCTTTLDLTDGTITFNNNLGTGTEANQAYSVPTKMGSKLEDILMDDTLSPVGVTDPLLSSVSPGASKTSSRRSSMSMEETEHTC
# Assay: MITF inhibitors, retest of hits, confirmation, biochemical, AlphaScreen, triplicate (AID 1259372)
# Conditions: AlphaScreen MITF homodimerization, biotin/His-MITF beads; at 2.6 µM; active compounds read high
row,Compound,inhibition
1,Cc1nc(NC2CC2)cc(-c2ccc(F)cc2)n1,12%
2,Cn1c(=NC(=O)COc2ccccc2)sc2cc(S(C)(=O)=O)ccc21,4.53%
3,C=CCn1c(SCC(=O)Nc2nc3ccccc3s2)nc(O)cc1=O,-1.3%
4,c1ccc(-c2ccccc2OCCNCCN2CCOCC2)cc1,16.9%
5,O=[N+]([O-])c1ccc(OCc2nnc(SCCN3CCOCC3)n2-c2ccccc2)cc1,2.94%
6,COc1cccc(CN2CCN(C/C=C/c3ccccc3)CC2)c1OC,2.33%
7,CC(c1ccccn1)N(CCN(C)C)C(=S)Nc1ccccc1F (stereo not given),19.9%
8,COc1ccc2c(c1)CC(C(=O)Nc1ccc(-c3cn[nH]c3)cc1OCC(N)=O)CO2 (stereo not given),40.3% (active)
9,COc1cc(CN2CCN(Cc3cccnc3)CC2)cc(OC)c1OC,6.15%
10,CCC(C)NCCOCCOc1cc(C)cc(C)c1C (stereo not given),-6.95%
11,CCN(CC)C(=O)C1CCCN(Cc2cccc(Cl)c2)C1 (stereo not given),-2.94%
12,CCN(CC)CC(=O)Nc1c2c(nc3ccccc13)N(c1cccc(C)c1)CC2,-3.54%
13,CCc1cccc(OCCOCCn2ccnc2)c1,0.99%
14,COc1ccc(CN2CCN(Cc3cc(OC)ccc3OC)CC2)cc1,-1.47%
15,Cc1cc(C(C)(C)C)ccc1OCCN1CCNCC1,-3.14%
16,O=C(c1cccc(Cl)c1)N1CCN(Cc2cccnc2)CC1,16.8%
17,Cc1ccc(C(C)C)c(OCCN2CCNCC2)c1,-8.7%
18,O=[N+]([O-])c1ccccc1CN1CCN(Cc2ccccc2C(F)(F)F)CC1,3.85%
19,CN(CCC(=O)O)Cc1cccc(Cl)c1,-8.04%
20,CC(C)CO/N=C1\C[C@@H](O)[C@@H](O)[C@@H]2[C@@H]3C(=O)N([C@@H](C)c4ccccc4)C(=O)[C@@H]3CC[C@@H]12,3.51%
21,O=C(CN1CCN(CC(=O)c2ccco2)CC1)Nc1ccc(Cl)c(Cl)c1,10.7%
22,Cc1cc(S(=O)(=O)Nc2ccc3c(c2)OCCO3)ccc1-n1cnnn1,5.76%
23,CSc1nnc(SCc2nc3sc(C(=O)O)c(C)c3c(=O)[nH]2)s1,14.3%
24,CC(=O)N1CCN(CC(=O)Nc2ccc(C)c(F)c2)CC1,-10.5%
25,O=C(CCC(=O)OCc1ccc(Cl)cc1)Nc1ccc([N+](=O)[O-])cc1,13.1%

row,Compound,inhibition
1,CCOc1cc(CN2CCN(Cc3ccccn3)CC2)ccc1OC,13.2%
2,COc1cc(CN2CCN(Cc3ccccc3Cl)CC2)cc(OC)c1OC,9.37%
3,O=[N+]([O-])c1ccccc1S(=O)(=O)N1CCN(C2Cc3ccccc3C2)CC1,4.35%
4,O=C1NC(c2ccccc2[N+](=O)[O-])C(C(=O)c2cccs2)C(O)(C(F)(F)F)N1 (stereo not given),4.8%
5,OCCOCCN1CCN(Cc2ccc(Cl)cc2)CC1,1.57%
6,Nc1ccc(S(=O)(=O)O)c2cc(S(=O)(=O)O)cc(O)c12,42.7% (active)
7,Cc1cccc(OCCN2CCNCC2)c1C,-3.54%
8,CCC(C)c1ccccc1NC(=O)CN(C)CC(=O)Nc1ccccc1SC (stereo not given),-6.92%
9,COc1ccc(C(=O)NCCN2CCN(c3nc4c(C)c(C)ccc4s3)CC2)cc1,-5.73%
10,COc1cc(CN2CCN(C(=O)C(c3ccccc3)c3ccccc3)CC2)cc(OC)c1OC,5.49%
11,N#Cc1nc(COc2cccc(Cl)c2)oc1NCCCn1ccnc1,43.8% (active)
12,CC(C)(C)NCC(=O)Nc1c2c(nc3ccccc13)N(Cc1ccccc1)CC2,18.3%
13,c1cc2c(cc1CN1CCN(C3CCCC3)CC1)OCO2,-0.1%
14,CCN(Cc1ccccc1)Cc1ccc([N+](=O)[O-])cc1,-4.11%
15,CC1CN(CCOc2ccccc2[N+](=O)[O-])CC(C)O1 (stereo not given),6.95%
16,CCN(CC)CCN1COc2c(cc(Cl)c3cccnc23)C1,107% (active)
17,CCCCCOc1ccc(OC(=O)c2ccc(-c3ccc(CCC)cn3)cc2)cc1,4.5%
18,COc1ccc(CN2CCN(Cc3cccc(Br)c3)CC2)c(OC)c1,8.87%
19,Clc1cccc(CN2CCN(C3CCCC3)CC2)c1,12.9%
20,NS(=O)(=O)c1cccc(NC(=O)COc2ncnc3sc(-c4ccccc4)cc23)c1,13.3%
21,O=C(Cc1cccs1)N/N=C\C=C\c1ccco1,79.7% (active)
22,Cc1nnc(N2CCC(Cc3ccccc3)CC2)c2ccccc12,2.32%
23,COc1ccc(Cn2nnc(C(=O)Nc3cccc(Cl)c3)c2N)cc1,8.84%
24,O=C(CNCc1cccnc1)Nc1ccc(C(=O)N2CCCCC2)cc1,7.91%
25,CCN1CCN(CCOc2ccc(-c3ccccc3)cc2)CC1,9.66%
